From article PMC4336329 (PLoS ONE, 2015)
Out of some 310,000 compounds screened, about 14,000 (4.5%) showed an effect of 50% or more. The effect is printed as a negative number. Shown is part of a subset that was picked to be rich in strong results.

Molecular target: human ether-à-go-go-related gene (hERG) potassium channel (human, UniProt Q12809)
Assay: primary screen, population patch clamp on CHO cells stably expressing hERG; higher = less effect of the substance
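Further: peak tail current of the secondary pulse compared with the same well before compound.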

human ether-à-go-go-related gene (hERG) potassium channel, sequence (Q12809 whole entry, looked up): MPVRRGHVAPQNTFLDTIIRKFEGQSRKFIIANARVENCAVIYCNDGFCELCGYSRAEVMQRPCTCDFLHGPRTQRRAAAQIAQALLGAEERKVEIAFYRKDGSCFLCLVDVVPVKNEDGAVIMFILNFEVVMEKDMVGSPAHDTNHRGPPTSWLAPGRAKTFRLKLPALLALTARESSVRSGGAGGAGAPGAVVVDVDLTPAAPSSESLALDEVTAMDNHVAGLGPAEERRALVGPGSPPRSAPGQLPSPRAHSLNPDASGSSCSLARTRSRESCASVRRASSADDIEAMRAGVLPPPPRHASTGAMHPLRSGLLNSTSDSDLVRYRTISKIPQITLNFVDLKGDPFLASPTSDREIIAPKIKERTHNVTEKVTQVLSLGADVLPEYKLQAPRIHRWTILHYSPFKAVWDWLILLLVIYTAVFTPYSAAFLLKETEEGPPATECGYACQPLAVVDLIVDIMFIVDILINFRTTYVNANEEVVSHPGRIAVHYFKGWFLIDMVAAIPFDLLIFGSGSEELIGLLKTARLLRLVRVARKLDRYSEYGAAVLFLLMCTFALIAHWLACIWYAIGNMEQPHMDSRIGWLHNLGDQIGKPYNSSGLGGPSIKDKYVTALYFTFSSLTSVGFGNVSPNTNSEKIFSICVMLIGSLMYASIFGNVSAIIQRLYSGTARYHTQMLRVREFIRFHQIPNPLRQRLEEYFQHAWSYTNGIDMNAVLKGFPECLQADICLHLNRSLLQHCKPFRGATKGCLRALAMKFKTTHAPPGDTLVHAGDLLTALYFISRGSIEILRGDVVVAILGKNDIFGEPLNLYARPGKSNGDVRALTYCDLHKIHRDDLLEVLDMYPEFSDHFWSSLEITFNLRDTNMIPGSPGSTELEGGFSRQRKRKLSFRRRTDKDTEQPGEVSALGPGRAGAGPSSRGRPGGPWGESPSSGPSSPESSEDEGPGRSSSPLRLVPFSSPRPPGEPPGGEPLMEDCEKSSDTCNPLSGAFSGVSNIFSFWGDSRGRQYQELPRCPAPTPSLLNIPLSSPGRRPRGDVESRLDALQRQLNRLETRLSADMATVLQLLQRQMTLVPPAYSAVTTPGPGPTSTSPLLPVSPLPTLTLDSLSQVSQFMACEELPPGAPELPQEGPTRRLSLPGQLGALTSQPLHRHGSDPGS

Row | Structure (SMILES) | hERG current change (%, negative = inhibition) at 10uM [%]
1 | CCc1ccc(CN2CCCC(CCC(=O)N3CCN(c4ccccn4)CC3)C2)o1 (stereo not drawn) | -58.7
2 | COCCNS(=O)(=O)c1ccc(OCC(=O)N2CCc3ccccc3C2)c(Cl)c1 | -43.5
3 | CC(=O)NC(=C(Cl)Cl)S(=O)(=O)c1ccccc1 | 23.9
4 | N=c1c2c(ncn1CCCO)Oc1c(ccc3ccccc13)C2c1ccccc1 (stereo not drawn) | -70.4
5 | COc1ccc(CNC(=O)Cn2nnc(-c3ccc(NC(=O)C4CCCCC4)cc3)n2)cc1 | 14
6 | COc1cccc(OC)c1C(=O)N1CCN(c2ccccn2)CC1 | 11
7 | Cc1ccccc1NC(=S)N/N=C1\CC(C)(C)Oc2ccc(O)cc21 | 42.1
8 | CC(=O)c1ccc2c(c1)OCCOCCOCCOCCO2 | -49.3
9 | COc1ccc(OCCSc2ncc(CO)n2C)cc1 | 12.4
10 | COCCOC(=O)c1c(N)n(Cc2ccc(OC)cc2)c2nc3ccccc3nc12 | -75.4
11 | S=c1[nH]nc(-c2cccc(Br)c2)o1 | 19.6
12 | CC(=O)c1ccc(N2CCN(c3ccc(S(=O)(=O)NCCN(C)C)cc3[N+](=O)[O-])CC2)cc1 | -23.2
13 | COc1ccc(C(=O)Nn2c(SCC(=O)NCC3CCCO3)nc3ccccc3c2=O)cc1 (stereo not drawn) | 2.75
14 | Cc1ccc(C(=O)N2CCCC(CCC(=O)N3CCN(c4ccccn4)CC3)C2)cc1C (stereo not drawn) | -34.9
15 | Cc1ccc(C)c(S(=O)(=O)N2CCN(C(=O)CCC(=O)NCc3ccc(Cl)cc3)CC2)c1 | -65.1
16 | Cl.O=C(c1ccc2c(c1)OCCO2)N1CCN(Cc2ccccc2)CC1 | 2.59
17 | Cc1ccc(N(CC(=O)NCc2ccccc2)C(=O)CCC(=O)Nc2ccccn2)cc1C | 16.4
18 | C=CCOc1ccc(CNCCc2ccc(S(N)(=O)=O)cc2)cc1.Cl | -81.4
19 | CCc1sc2nc(SCC(=O)Nc3cc(C)on3)n(-c3cccc(OC)c3)c(=O)c2c1C | 10.2

Row | Structure (SMILES) | hERG current change (%, negative = inhibition) at 10uM [%]
20 | Cl.O=C(NCCCN1CCOCC1)C(=O)c1c[nH]c2ccccc12 | -3.03
21 | CCOc1ccccc1C(=O)Nc1cc(Cl)ccc1O | 14.7
22 | C=CCOc1ccccc1CN1CCC(Oc2cc(C(=O)NC3CC3)ccc2OC)CC1 | -72.2
23 | CCCC(=O)c1ccc(N2CCCCC2)c(F)c1 | 10.5
24 | CC(C)C[C@@H](CO)N1CCN(Cc2ccc(Br)cc2)CCC1=O | -13.5
25 | O=C(O)CC(NC(=O)COc1ccccc1)c1cccc([N+](=O)[O-])c1 (stereo not drawn) | 18.8
26 | Cn1c(Sc2ccc(C(=O)O)cc2[N+](=O)[O-])nnc1-c1ccccc1 | -6.68
27 | Cc1cc2nnc(SCC(=O)Nc3cccc(S(=O)(=O)N4CCOCC4)c3)n2c2ccccc12 | -14.4
28 | COc1ccccc1N1CC(C(=O)Nc2nnc(SCC(=O)NC(C)C)s2)CC1=O (stereo not drawn) | 20.1
29 | COCCN1CCN(Cc2cn(C)nc2-c2cccc(Cl)c2)CC1 | -15.7
30 | Cc1cccc(C(=O)OCC(=O)c2ccc(CC(=O)N3CCOCC3)s2)c1C | -52.4
31 | c1ccc2c(Nc3ccc4c(c3)OCCO4)c3c(nc2c1)CCCC3 | -92.4
32 | CCc1c(C)nc2ncnn2c1N1CCCC(C(=O)NCc2ccc3c(c2)OCO3)C1 (stereo not drawn) | -37.4
33 | CN1C(=O)CC(N2CCN(c3ccccn3)CC2)C1=O (stereo not drawn) | 1.46
34 | Cn1cc(P(=S)(N2CCOCC2)N2CCOCC2)cc1P(=O)(N1CCOCC1)N1CCOCC1 | 7.36
35 | Cc1oc(S(=O)(=O)N2CCOCC2)cc1C(=O)Nc1ccc(F)cc1 | -6.29
36 | O=C(O)c1cc(-c2ccc(Cl)cc2)n(-c2cccc(Cl)c2)n1 | 23.4
37 | COc1ccc(N2CCN(C3CCCN(S(=O)(=O)c4ccccc4)C3)CC2)cc1 (stereo not drawn) | -31.1
38 | C#CCNC(=O)C1=C[C@H](c2coc3ccccc3c2=O)[C@@H](CCCO)[C@H](OCC)O1 | -23.3

Row | Structure (SMILES) | hERG current change (%, negative = inhibition) at 10uM [%]
39 | O=C(CNc1cccc(S(=O)(=O)N2CCOCC2)c1)Nc1cccc(Br)c1 | -21.6
40 | Cc1ccc(CN2CCN(Cc3c(C)nn(-c4ccc(F)cc4)c3C)CC2CCO)o1 (stereo not drawn) | -34.6
41 | Cc1cccc(-n2c(SCC(=O)Nc3nnc(C)s3)nnc2-c2ccoc2C)c1 | -63.9
42 | CC(O)c1nc2ccccc2n1Cc1ccccc1 (stereo not drawn) | 3.15
43 | Cc1cc(OCC(=O)N2CCN(c3ccc(F)cc3)CC2)c2c(C)cc(=O)oc2c1 | 10.7
44 | Cc1ccc(SCC(=O)N2CCC(C(N)=O)CC2)cc1 | 13.2
45 | COc1ccc(C2C3=C(CC(C)(C)CC3=O)N(CC(=O)O)C3=C2C(=O)CC(C)(C)C3)cc1OC | 2.83
46 | CC(/C=N/Nc1nnc(C)c(=O)[nH]1)=C\c1ccccc1 | -10.5
47 | COc1ccc(/C=N/NC(=O)c2ccccc2[N+](=O)[O-])cc1CN1CCc2cc(OC)c(OC)cc2C1C (stereo not drawn) | -63.9
48 | CC(C)CC1NC(=O)N(Cc2nc3ccccc3s2)C1=O (stereo not drawn) | -32.5
49 | CCC1=NN(C(=O)c2ccc(C)cc2)C(O)(c2ccc(Br)cc2)C1 (stereo not drawn) | -10.7
50 | COc1cccc(NC(=O)CN(C)C(=O)CCCNC(=O)c2ccc(Cl)cc2)c1 | -46.5
51 | O=C1C2CCCN2C(=O)N1CCN1CCN(c2ccccc2)CC1 (stereo not drawn) | -8
52 | O=C(C1CCCN(Cc2ccc3c(c2)OCO3)C1)N1CCCC1.O=C(O)C(=O)O (stereo not drawn) | 9.26
53 | Cc1ccc(S(=O)(=O)N2CCCCC2)cc1NC(=O)CSc1ncnc2ccccc12 | -36.2
54 | CCCNCCC(c1ccco1)c1ccccc1OC (stereo not drawn) | -41.8
55 | CCN(CC)CCn1c(SCC(=O)Nc2cccc(OC)c2)nc2c(sc3ccccc32)c1=O | -69.2
56 | N/C(=N\OC(=O)COc1ccccc1)c1ccc(Cl)cc1 | 2.9
57 | CCOC(=O)C(CSCc1ccccc1)NC(=O)OC(C)(C)C (stereo not drawn) | -14.8
